Over roughly 33,000 sequences, “E-score (-0.5 to 0.5)” has its median near -0.036; the highest 2% begin near 0.37. The list comes from a sample in which the highest values are over-represented; it also holds similar and randomly drawn sequences.
Each sequence was assayed against T1, Yer064c (UniProt P40041) (assay: PBM E-score (8-mer binding enrichment) (E-score (-0.5 to 0.5)); higher = stronger / more preferred TF binding). Conditions: protein concentration: 200 nM; construct: GST-full length.
T1 sequence: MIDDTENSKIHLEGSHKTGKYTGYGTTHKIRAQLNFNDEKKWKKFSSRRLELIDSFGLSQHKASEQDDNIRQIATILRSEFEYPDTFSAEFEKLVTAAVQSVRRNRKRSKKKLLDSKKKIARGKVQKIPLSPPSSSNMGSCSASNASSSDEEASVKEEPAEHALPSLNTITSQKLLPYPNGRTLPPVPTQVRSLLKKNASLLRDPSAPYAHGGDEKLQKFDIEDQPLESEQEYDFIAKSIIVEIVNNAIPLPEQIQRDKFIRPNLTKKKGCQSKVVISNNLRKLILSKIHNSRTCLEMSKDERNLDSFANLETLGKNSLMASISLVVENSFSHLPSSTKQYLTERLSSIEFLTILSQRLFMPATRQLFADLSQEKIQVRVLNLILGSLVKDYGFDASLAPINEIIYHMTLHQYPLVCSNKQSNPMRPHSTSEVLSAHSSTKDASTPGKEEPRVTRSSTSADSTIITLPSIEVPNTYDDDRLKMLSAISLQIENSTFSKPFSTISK
Experimental: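 Universal 'all 10-mer' protein binding microarrays (Agilent AMADID 015681) probed with GST-tagged S. cerevisiae TFs (full-length or DBD) made by in vitro transcription/translation (PURExpress), about 100-200 nM. Bound TF was detected with fluorescent anti-GST. Each ungapped 8-mer (which stands for itself and its reverse complement) is scored by the PBM enrichment score (E-score), a modified Wilcoxon-Mann-Whitney statistic from -0.5 to +0.5, computed with the Universal PBM Analysis Suite. Scale: above 0.35 generally sequence-specific binding.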

Sequence | PBM E-score
CTAGTCTA | 0.205
TAATCATA | 0.457
ACTAAGTC | 0.376
AAAGTCAT | 0.455
ACTGACTG | 0.306
AGGGATAG | -0.255
AGTCAGGA | 0.417
AGCCATGG | 0.268
GTCCATAA | -0.161
CTGTAGTA | 0.13
AAGACTAT | 0.417
ACGCTATG | -0.064
AGTCATGG | 0.479
CAACACAC | 0.0236
CATATTGG | -0.027
CCATAAAG | -0.178
GTGATTTA | 0.35
GACTTATA | 0.387
ATCATTTA | 0.327
ATGGAAAG | -0.0473
CCTTCGCA | -0.293
ATGAGTCC | 0.442
AAAAGTCC | -0.0242
CACGAGTG | -0.125
AGTCATAA | 0.476

Sequence | PBM E-score
CGAGTCGC | 0.383
AAGACTCA | 0.48
GGTCAAAA | 0.0441
CTTGAGTC | 0.466
AAGACAAT | -0.0159
AGTCGTTG | 0.326
AGACCAGG | -0.166
AACTCAGA | 0.164
GACAGTTA | -0.103
CCGTCATC | -0.098
AGTGACAA | 0.0598
CGTGATTC | 0.418
CGGCAAGA | -0.115
AGACTCCA | 0.323
GACGGCAA | -0.0972
ACGCATCT | -0.0617
CAACTCCG | -0.12
GTGGCATA | -0.194
TAAGTCAA | 0.344
TCGACTAA | 0.373
CGAGTCCA | 0.0419
AACTACGC | 0.0819
CTGATTCC | 0.301
CAGTCAGA | 0.361
GATTGGCC | -0.0787

Sequence | PBM E-score
AAGATTCG | 0.205
ATGACTCG | 0.491
CACGACTA | 0.403
ACAAGTCG | 0.0706
ACGCATGA | 0.146
ACCAGTCT | 0.0632
CAGAGTGG | -0.106
AATGTGAC | 0.203
CTGGAGTA | 0.0648
GCGAGTCA | 0.485
CGGGAGAC | 0.106
GTCGACTA | 0.335
CCGTCACC | -0.189
AGTAGTCA | 0.478
GTGAATGA | 0.14
CAAGACTC | 0.429
GGTGACCA | 0.0718
CCGCCGCA | -0.299
AAAGACAT | -0.156
GCGACTAA | 0.442
AAGATACG | -0.0653
AGGCTACG | -0.232
AGTGACCC | -0.0592
AATCATCG | 0.439
AACTCGCA | 0.0388

Sequence | PBM E-score
AAAACTAA | 0.134
CCGCCTGC | 0.00718
TCGTCGCA | -0.0159
ATTGACTA | 0.428
CTATCCCA | -0.208
GACAGTCC | 0.0581
CAAAAGCC | -0.227
ACCTGGTG | -0.0925
TACTTACA | -0.0596
GAAGCCTA | -0.143
CATGACAA | -0.00212
ACTCTTCG | 0.213
CATTAGAC | 0.0825
GCTAAAAA | 0.0668
CCCGGCGG | -0.182
AGAACACA | 0.0627
CAGTCGTA | 0.265
GGACTCCA | 0.176
AGTAGTCG | 0.381
AAGAGTCT | 0.355
AAGTCGCA | 0.257
ACTCACCC | 0.401
ATCCGAAT | 0.0995
AATAGTCT | 0.297
AATGAGTG | 0.249

Sequence | PBM E-score
CAATGGTC | 0.183
ACGTAGTA | -0.0277
ATGGAGTA | 0.182
CTATAGCC | -0.0342
GGTCAGCA | -0.0951
AATCACCG | 0.42
GGAGACAA | -0.173
ACTGCGGA | -0.0234
CACTCACG | 0.112
AGAGTACA | 0.171
ACCAGCGG | -0.133
AAAGCTTA | -0.0514
ATGGTGCC | -0.358
CTAAGTCC | 0.148
CTGCATTC | -0.0186
ATAGTCCG | 0.316
CTAATCAA | 0.264
AGTCGTGG | 0.373
ATGATTTA | 0.415
GGTTTACA | -0.0888
CACTCTCA | -0.0477
GGTCAGTA | -0.0314
CACTACTC | 0.112
CCTCATTA | 0.0877
CACTCATG | 0.222

Sequence | PBM E-score
CATCATTC | 0.0981
TAGACTGA | 0.122
ATCAGTCC | 0.0464
GAGAACGA | -0.0613
CCCCTGCC | -0.204
AAGGCAGG | -0.192
AGTCAAGC | 0.358
GACGAGTA | 0.178
TAGAATCA | 0.362
TACGTCAA | -0.153
CGAATCAG | 0.384
GGTGACGA | -0.0961
TACTAAGA | 0.113
CGCCTTTA | 0.0724
ACTCCACG | 0.0785
ATTCACGG | 0.196
GTGACTTA | 0.443
AACCTATA | 0.0106
ATTAGTGA | 0.219
ACCAGTCC | -0.0297
AGGATTCG | -0.0455
AAGGTAGA | -0.209
AACCACCT | 0.0325
ACACACTG | 0.0265
AATCTGAC | 0.23

Sequence | PBM E-score
CGGCAAAA | -0.235
AACTAGCG | -0.119
AATCAATC | 0.301
TAAAGTTA | 0.106
ATGATACA | 0.246
AATCAGTG | 0.239
TACGGCGA | -0.108
AGTCTTAG | 0.408
AACTTTGC | -0.113
ATGCTAGA | -0.0387
CAGACACG | -0.14
TACCGCCA | -0.125
CGAGAACA | 0.0131
CGTGTATA | 0.0534
AGCGATCC | -0.315
CCTAGTCC | 0.0749
CCTAAGTC | 0.276
CCCTTTTA | -0.0873
GACTCCCC | 0.405
CTGACTGA | 0.395
AAATGAAG | 0.0192
CGTCACCA | -0.0242
GACGACTC | 0.442
AGATAGTG | 0.0368
